Source: PubChem BioAssay AID1159580 (chemical genetic matrix, 2015)
Where “and” joins values, the source holds several entries; their conditions need not be identical. Identical values can stand only once. In all, about 5,500 compounds went through this assay and about 2,000 (36%) were called active. Roughly 18% stayed inconclusive and do not appear here. No stated cut-off is given here; in the data, active means normalized growth mostly below about 0.91 (no sharp cut-off); inconclusive means no clear call, values can overlap the other calls; inactive means mostly above about 0.92. The list shows a part of the results.

Assay: chemical genetic growth profiling, strain panel (AID 1159580);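 further: tested at 20 µM; growth read once vehicle control cultures reached saturation at 30 °C; 1 = growth at the plate median or of vehicle wells; lower values mean less growth of the strain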
Settings: growth OD

Measured: normalized growth

Cc1cc(C(C)(C)C)c(O)c(C)c1CC1=NCCN1
inactive: S. cerevisiae deletion strains, locus YJR066W, strain TOR1, hits give low values 0.928 | S. cerevisiae deletion strains, locus YJR075W, strain HOC1, hits give low values 0.995 | S. cerevisiae deletion strains, locus YKL009W, strain mrt4, hits give low values 1.01 | S. cerevisiae deletion strains, locus YKL068W, hits give low values 1 | S. cerevisiae deletion strains, locus YKL085W, strain MDH1 (second series), hits give low values 1 | S. cerevisiae deletion strains, locus YKL085W, strain MDH1, hits give low values 1 | S. cerevisiae deletion strains, locus YKL160W, strain elf1, hits give low values 1.02 | S. cerevisiae deletion strains, locus YKL190W, strain CNB1, hits give low values 0.991 | S. cerevisiae deletion strains, locus YKR001C, strain vps1, hits give low values 1.02 | S. cerevisiae deletion strains, locus YKR026C, strain gcn3, hits give low values 1.01 | S. cerevisiae deletion strains, locus YKR091W, strain srl3, hits give low values 0.996 | S. cerevisiae deletion strains, locus YLL001W, strain dnm1, hits give low values 1.01 | S. cerevisiae deletion strains, locus YLL026W, hits give low values 1.02 | S. cerevisiae deletion strains, locus YLL041C, strain sdh2, hits give low values 1.01 | S. cerevisiae deletion strains, locus YLR027C, strain aat2, hits give low values 1 | S. cerevisiae deletion strains, locus YLR039C, strain RIC1, hits give low values 1.01 | S. cerevisiae deletion strains, locus YLR058C, strain SHM2, hits give low values 0.991 | S. cerevisiae deletion strains, locus YLR102C, strain apc9, hits give low values 1 | S. cerevisiae deletion strains, locus YLR113W, strain HOG1, hits give low values 0.997 | S. cerevisiae deletion strains, locus YLR221C, strain rsa3, hits give low values 1.01 | S. cerevisiae deletion strains, locus YLR258W, strain gsy2, hits give low values 1 | S. cerevisiae deletion strains, locus YLR262C, strain YPT6 (second series), hits give low values 1.02 | S. cerevisiae deletion strains, locus YLR262C, strain YPT6, hits give low values 0.974 | S. cerevisiae deletion strains, locus YLR268W, strain sec22, hits give low values 1.01 | S. cerevisiae deletion strains, locus YLR320W, strain mms22, hits give low values 1.02 | S. cerevisiae deletion strains, locus YLR330W, strain CHS5, hits give low values 0.999 | S. cerevisiae deletion strains, locus YLR342W, strain FKS1 (second series), hits give low values 0.984 | S. cerevisiae deletion strains, locus YLR342W, strain FKS1, hits give low values 1 | S. cerevisiae deletion strains, locus YLR357W, strain rsc2, hits give low values 1.02 | S. cerevisiae deletion strains, locus YLR370C, strain arc18, hits give low values 1.01 | S. cerevisiae deletion strains, locus YLR371W, strain rom2, hits give low values 1.01 | S. cerevisiae deletion strains, locus YLR384C, strain iki3, hits give low values 1.02 | S. cerevisiae deletion strains, locus YLR418C, strain cdc73, hits give low values 1.02 | S. cerevisiae deletion strains, locus YML016C, strain PPZ1, hits give low values 0.998 | S. cerevisiae deletion strains, locus YML032C, strain rad52, hits give low values 0.999 | S. cerevisiae deletion strains, locus YML120C, strain ndi1, hits give low values 1.01 | S. cerevisiae deletion strains, locus YML124C, strain tub3, hits give low values 1.02 | S. cerevisiae deletion strains, locus YMR058W, strain fet3, hits give low values 1.01 | S. cerevisiae deletion strains, locus YMR078C, strain ctf18, hits give low values 1.02 | S. cerevisiae deletion strains, locus YMR125W, strain sto1, hits give low values 1 | S. cerevisiae deletion strains, locus YMR129W, hits give low values 1 | S. cerevisiae deletion strains, locus YMR205C, strain PFK2, hits give low values 1.04 | S. cerevisiae deletion strains, locus YMR223W, strain ubp8, hits give low values 1 | S. cerevisiae deletion strains, locus YMR231W, strain pep5, hits give low values 1.01 | S. cerevisiae deletion strains, locus YMR263W, strain SAP30, hits give low values 1 | S. cerevisiae deletion strains, locus YMR307W, strain GAS1, hits give low values 0.985 and 0.998 | S. cerevisiae deletion strains, locus YNL067W, strain RPL9B, hits give low values 0.988 | S. cerevisiae deletion strains, locus YNL071W, strain lat1, hits give low values 1 | S. cerevisiae deletion strains, locus YNL128W, strain TEP1, hits give low values 0.998 and 1.04 | S. cerevisiae deletion strains, locus YNL153C, strain GIM3, hits give low values 0.996 and 1.01 | S. cerevisiae deletion strains, locus YNL175C, strain NOP13, hits give low values 1 | S. cerevisiae deletion strains, locus YNL183C, strain NPR1, hits give low values 0.936 | S. cerevisiae deletion strains, locus YNL197C, strain WHI3, hits give low values 1.01 | S. cerevisiae deletion strains, locus YNL209W, strain ssb2, hits give low values 1 | S. cerevisiae deletion strains, locus YNL224C, strain SQS1, hits give low values 1.02 | S. cerevisiae deletion strains, locus YNL233W, strain BNI4, hits give low values 1 | S. cerevisiae deletion strains, locus YNL248C, strain rpa49, hits give low values 0.997 | S. cerevisiae deletion strains, locus YNL250W, strain rad50, hits give low values 1.01 | S. cerevisiae deletion strains, locus YNL271C, strain bni1, hits give low values 1.02 | S. cerevisiae deletion strains, locus YNL298W, strain CLA4, hits give low values 0.982 | S. cerevisiae deletion strains, locus YNL307C, strain MCK1, hits give low values 1.01 | S. cerevisiae deletion strains, locus YNL322C, strain KRE1 (second series), hits give low values 1.03 | S. cerevisiae deletion strains, locus YNL322C, strain KRE1, hits give low values 0.998 | S. cerevisiae deletion strains, locus YNR049C, strain mso1, hits give low values 1.01 | S. cerevisiae deletion strains, locus YNR052C, strain pop2, hits give low values 1.02 | S. cerevisiae deletion strains, locus YOL006C, strain TOP1, hits give low values 1.01 | S. cerevisiae deletion strains, locus YOL012C, strain htz1 1.23 | S. cerevisiae deletion strains, locus YOL147C, strain pex11, hits give low values 1.01 | S. cerevisiae deletion strains, locus YOR001W, strain rrp6, hits give low values 0.97 | S. cerevisiae deletion strains, locus YOR061W, strain CKA2, hits give low values 1 | S. cerevisiae deletion strains, locus YOR069W, strain VPS5, hits give low values 0.997 | S. cerevisiae deletion strains, locus YOR070C, strain gyp1, hits give low values 1.01 | S. cerevisiae deletion strains, locus YOR080W, strain dia2, hits give low values 1 | S. cerevisiae deletion strains, locus YOR083W, strain WHI5 (second series), hits give low values 1.02 | S. cerevisiae deletion strains, locus YOR083W, strain WHI5, hits give low values 1.03 | S. cerevisiae deletion strains, locus YOR106W, strain vam3, hits give low values 1.02 | S. cerevisiae deletion strains, locus YOR136W, strain idh2, hits give low values 1 | S. cerevisiae deletion strains, locus YOR144C, strain elg1, hits give low values 1 | S. cerevisiae deletion strains, locus YOR184W, strain ser1, hits give low values 1.01 | S. cerevisiae deletion strains, locus YOR231W, strain MKK1, hits give low values 1.01 | S. cerevisiae deletion strains, locus YOR265W, strain rbl2, hits give low values 1 | S. cerevisiae deletion strains, locus YOR270C, strain vph1, hits give low values 1.01 | S. cerevisiae deletion strains, locus YOR290C, strain snf2, hits give low values 1.03 | S. cerevisiae deletion strains, locus YOR316C, strain cot1, hits give low values 1 | S. cerevisiae deletion strains, locus YPL051W, strain arl3, hits give low values 1.02 | S. cerevisiae deletion strains, locus YPL055C, strain LGE1, hits give low values 0.983 | S. cerevisiae deletion strains, locus YPL078C, strain atp4, hits give low values 1.01 | S. cerevisiae deletion strains, locus YPL106C, strain sse1, hits give low values 1.04 | S. cerevisiae deletion strains, locus YPL240C, strain hsp82, hits give low values 0.994 | S. cerevisiae deletion strains, locus YPL256C, strain CLN2, hits give low values 0.961 | S. cerevisiae deletion strains, locus YPR119W, strain clb2, hits give low values 1 | S. cerevisiae deletion strains, locus YPR141C, strain kar3, hits give low values 1.01 | S. cerevisiae deletion strains, locus YPR163C, strain tif3, hits give low values 1.02 | S. cerevisiae deletion strains, locus YPR167C, strain met16, hits give low values 1.01 | S. cerevisiae deletion strains, strain wtn01, hits give low values 1.01 | S. cerevisiae strains, strain wild type, hits give low values 0.984
